# From PubChem BioAssay (NCATS)
# Values joined by “and” are separate entries in the source; they are usually repeats but may differ in a detail not shown here. Equal entries are not always repeated. Results filed as inconclusive are left out. Some compounds were tested as several samples or in several runs, with calls that do not always agree. Active and inactive are the calls of the source. Calls come from the whole dose curve; as a rule, active = well fitted curve in the direction sought with a large enough effect; inconclusive = small, poorly fitted or top-dose-only effect, or another doubt; inactive = no such curve, though single readings can be large; an effect the other way counts as inactive or inconclusive.
# Assays:
# [1] = Viability qHTS for spleen associated tyrosine kinase inhibitor (SYKi) naive MV4-11 cells (AID 1963823); note: nearly all actives have a fitted effect of over 40% in size
# Procedure, shortened: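 qHTS, SYK inhibitor-naive MV4-11; 500 cells/well; 72 hr compound exposure, 37 C; CellTiter-Glo added, 10 min RT; luminescence read.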
# [2] = Viability qHTS for spleen associated tyrosine kinase inhibitor (SYKi) drug resistant MV4-11 cells (AID 1963824); note: nearly all actives have a fitted effect of over 35% in size
# Procedure, shortened: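 SYK inhibitor-resistant MV4-11 AML cells, 500 per well, added to predispensed compounds and incubated 72 hr at 37 C, 5% CO2. Viability measured by CellTiter-Glo luminescence after 10 min at room temperature.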
# [3] = Cellular viability qHTS for adrenocortical cancer (ACC) cell line NCI-H295R (AID 1963990); note: nearly all actives have a fitted effect of over 60% in size
# Procedure, shortened: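 Readout: CellTiter-Glo luminescence, 20 min RT. Exposure: 48 h, 37C/5% CO2. Cells: NCI-H295R, ITS-DMEM serum-free. Range: up to 46 uM. Analysis: 4PL fit, IC50 plus efficacy.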
# Potency is the fitted concentration of half-maximal effect.
Compound,Potency [1],Potency [2],Potency [3]
CCC[C@@H]1C[C@@H](C(=O)N[C@@H]([C@H]2O[C@H](SC)[C@H](O)[C@@H](O)[C@H]2O)[C@H](C)Cl)N(C)C1,inactive,inactive,inactive
CCC[C@H](NC(=O)/C(C#N)=C/c1cccc(Br)n1)c1ccccc1,2.09 µM (active),2.35 µM (active),12600 nM (active)
CCC1Nc2cc(Cl)c(S(N)(=O)=O)cc2S(=O)(=O)N1 (stereo not drawn),inactive,inactive,inactive
N#C/C(=C\c1ccc(O)c(O)c1)C(=O)NCc1ccccc1,13.2 µM (active),9.2 µM (active) and 16.6 µM (active),inactive
C=C1C(=O)O[C@@H]2[C@H]3C(C)=CC[C@@]34O[C@@]4(C)CC[C@@H]12,3.32 µM (active),1.48 µM (active),17800 nM (active)
O=C(c1ccc(Nc2nc(C3CC3)cn3c(-c4cn[nH]c4)cnc23)c(F)c1)N1CCOCC1,1.05 µM (active),1.66 µM (active),7940 nM (active)
Clc1cc2c(NC3CCCC3)nnc(-c3ccncc3)c2cc1Cl,inactive and 18.6 µM (active),13.2 µM (active),inactive
CNC(=O)c1cccc(-c2ccc3c(N4CCOC[C@@H]4C)nc(N4CCOC[C@@H]4C)nc3n2)c1,164 nM (active) and 411 nM (active) and 132 nM (active),291 nM (active) and 580 nM (active) and 417 nM (active),794 nM (active)
Oc1ccccc1,inactive,inactive,inactive
CNC(=O)[C@@H](NC(=O)[C@H](CC(C)C)[C@H](O)C(=O)NO)C(C)(C)C,13.2 µM (active),10.5 µM (active),inactive
CN(C)Cc1cccc(N=C(c2ccccc2)c2c(O)[nH]c3cc(C(N)=O)ccc23)c1,0.468 µM (active),2.91 µM (active) and 1.18 µM (active),inactive
COC(=O)C1=C(C)NC(C)=C(C(=O)OC)C1c1ccccc1[N+](=O)[O-],13.3 µM (active),11.9 µM (active),9200 nM (active)
Cc1ccc(C(C)OC(=O)C2(C)CCC(C(=O)O)C2(C)C)cc1 (stereo not drawn),inactive,inactive,inactive
C[C@]12CCC3=C4CCC(=O)C=C4CC[C@H]3[C@@H]1CC[C@@]2(O)CC#N,inactive,inactive,inactive
Cc1nnc(C[C@@H]2C=C(c3ccc(Cl)cc3)c3ccccc3-n3c(C)nnc32)o1,0.235 µM (active),0.296 µM (active),6310 nM (active)
CCNC(=O)C#Cc1ccc2c(C(=Nc3ccc(CN(C)C)cc3)c3ccccc3)c(O)[nH]c2c1,0.0126 µM (active),0.0317 µM (active),2850 nM (active)
C[C@@H](Nc1ncnc2[nH]c(-c3ccc(O)cc3)cc12)c1ccccc1,4.11 µM (active) and 7.42 µM (active),5.17 µM (active) and 10.5 µM (active),11200 nM (active)
NS(=O)(=O)OC[C@@H]1C[C@@H](n2ccc3c(N[C@H]4CCc5ccccc54)ncnc32)C[C@@H]1O,103 nM (active) and 164 nM (active),73.1 nM (active) and 82 nM (active) and 74.2 nM (active),708 nM (active)
Cc1ccc(Nc2ncc3c(n2)N(C)C(=O)N(c2cc(NC(=O)c4cccc(C(F)(F)F)c4)ccc2C)C3)cn1,0.0148 µM (active),0.013 µM (active),inactive
C[C@H]1C[C@H]2[C@@H]3CCC4=CC(=O)C=C[C@]4(C)[C@H]3C(=O)C[C@]2(C)[C@@]1(O)C(=O)CO,inactive,inactive,inactive
COC1(c2sc3c(N4CCOCC4)nc(-c4cnc(N)nc4)nc3c2C)COC1,0.231 µM (active),0.411 µM (active),501 nM (active)
